The values below come from article PMC7862700, “An all-to-all approach to the identification of sequence-specific readers for epigenetic DNA modifications on cytosine”.

Common to all, as to assay: DAPPL (digital affinity profiling via proximity ligation, sequencing); 10 mM Tris-HCl pH 7.5, 50 mM NaCl, 1 mM DTT, 4% glycerol, room temperature, 30 min; GST-TFs on glutathione beads, 16-mer random dsDNA library, 0.1% formaldehyde crosslink after washing; high values mean tight binding
One test concerns the target T1, FEV (Homo sapiens, UniProt Q99581 1-238).
T1 sequence: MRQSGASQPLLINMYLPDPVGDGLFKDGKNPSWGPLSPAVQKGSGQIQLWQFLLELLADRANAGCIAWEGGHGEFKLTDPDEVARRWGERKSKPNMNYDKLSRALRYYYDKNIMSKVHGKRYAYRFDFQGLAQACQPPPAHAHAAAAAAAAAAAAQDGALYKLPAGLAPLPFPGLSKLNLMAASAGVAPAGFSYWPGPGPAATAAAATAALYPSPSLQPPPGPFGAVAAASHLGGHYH
Particulars: protein: recombinant; tags: N-terminal GST; dsDNA, one strand shown. The method in brief: (§1)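 Binding signal is defined as a hexamer's read frequency for one factor over its frequency for the tag-only sample. To obtain reads, GST-fused human transcription factors were expressed in yeast, captured on glutathione beads, barcoded with DNA and pooled with that sample. Pools met 200 nmole of a 16-mer random double-stranded DNA library in Tris/NaCl/DTT/glycerol buffer for 30 min at room temperature before washing, 0.1% formaldehyde crosslinking, proximity ligation (BsaI/T4 ligase, 1 h, 37 °C), PCR and Illumina NextSeq500 sequencing.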

A further test concerns the target ETV5 (Homo sapiens, UniProt P41161 1-510). The following applies: protein: recombinant; tags: N-terminal GST; dsDNA, one strand shown. The essentials: as §1
Another test has as its target HSF1 (Homo sapiens, UniProt Q00613 1-529). Particulars: protein: recombinant; tags: N-terminal GST; chain copies: 3; dsDNA, one strand shown. The method in brief:
as §1

Another test deals with T2, SPIC (Homo sapiens, UniProt Q8N5J4 1-248).
T2 sequence: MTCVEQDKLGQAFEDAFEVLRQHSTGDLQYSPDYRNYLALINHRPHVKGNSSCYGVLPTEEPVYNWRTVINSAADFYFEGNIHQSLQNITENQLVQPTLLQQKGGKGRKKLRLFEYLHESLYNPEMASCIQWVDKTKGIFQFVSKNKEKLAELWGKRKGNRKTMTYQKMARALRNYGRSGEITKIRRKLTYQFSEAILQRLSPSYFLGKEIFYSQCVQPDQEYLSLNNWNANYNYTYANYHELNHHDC
The following applies: protein: recombinant; tags: N-terminal GST; dsDNA, one strand shown. The method in brief:
as §1

Another test addresses ELF4 (Homo sapiens, UniProt Q99607 1-663). Particulars: protein: recombinant; tags: N-terminal GST; dsDNA, one strand shown. The method in brief: as §1
A further test addresses T3, ELK4 (Homo sapiens, UniProt P28324-2 1-405).
T3 sequence: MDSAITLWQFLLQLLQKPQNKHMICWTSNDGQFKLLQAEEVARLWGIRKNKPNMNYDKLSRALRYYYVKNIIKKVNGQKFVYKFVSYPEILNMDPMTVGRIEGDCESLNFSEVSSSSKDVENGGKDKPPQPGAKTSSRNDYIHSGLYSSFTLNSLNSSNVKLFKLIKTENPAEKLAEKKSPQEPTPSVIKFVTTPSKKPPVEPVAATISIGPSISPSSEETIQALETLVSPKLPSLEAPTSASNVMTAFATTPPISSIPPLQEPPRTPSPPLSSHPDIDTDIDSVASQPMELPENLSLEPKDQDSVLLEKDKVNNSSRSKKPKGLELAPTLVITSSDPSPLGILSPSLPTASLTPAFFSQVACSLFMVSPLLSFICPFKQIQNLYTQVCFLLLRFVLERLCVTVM
The following applies: protein: recombinant; tags: N-terminal GST; dsDNA, one strand shown. The method in brief:
as §1

The next test has as its target T4, ETV2 (Homo sapiens, UniProt O00321 1-342).
T4 sequence: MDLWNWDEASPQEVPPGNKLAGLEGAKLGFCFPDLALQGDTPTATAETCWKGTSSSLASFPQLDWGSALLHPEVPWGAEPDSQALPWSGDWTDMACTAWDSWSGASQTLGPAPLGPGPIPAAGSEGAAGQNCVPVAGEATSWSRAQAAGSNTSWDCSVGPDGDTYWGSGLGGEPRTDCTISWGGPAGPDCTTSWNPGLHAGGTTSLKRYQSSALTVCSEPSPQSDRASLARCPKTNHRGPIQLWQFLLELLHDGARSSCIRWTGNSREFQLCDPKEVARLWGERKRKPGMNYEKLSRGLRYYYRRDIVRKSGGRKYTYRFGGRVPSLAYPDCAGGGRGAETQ
Particulars: protein: recombinant; tags: N-terminal GST; dsDNA, one strand shown. The essentials:
as §1

The target in the next test is T5, ELF3 (Homo sapiens, UniProt P78545 1-371).
T5 sequence: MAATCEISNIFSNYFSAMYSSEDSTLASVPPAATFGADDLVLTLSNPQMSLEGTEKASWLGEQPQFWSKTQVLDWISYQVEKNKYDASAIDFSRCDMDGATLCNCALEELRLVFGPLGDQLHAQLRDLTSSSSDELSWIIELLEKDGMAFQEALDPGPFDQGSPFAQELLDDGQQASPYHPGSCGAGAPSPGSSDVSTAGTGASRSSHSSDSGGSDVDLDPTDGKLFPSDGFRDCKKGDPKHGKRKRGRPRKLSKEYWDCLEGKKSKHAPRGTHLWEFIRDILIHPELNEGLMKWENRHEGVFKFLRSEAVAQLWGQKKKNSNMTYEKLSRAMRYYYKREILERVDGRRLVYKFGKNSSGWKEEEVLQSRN
Particulars: protein: recombinant; tags: N-terminal GST; dsDNA, one strand shown. The method in brief: as §1

The next test deals with CRX (Homo sapiens, UniProt O43186 1-299). The following applies: protein: recombinant; tags: N-terminal GST; dsDNA, one strand shown. The essentials:
as §1

Another test has as its target ETV1 (Homo sapiens, UniProt P50549 1-477). Particulars: protein: recombinant; tags: N-terminal GST; dsDNA, one strand shown. The essentials:
as §1

For a further test, the target named is T6, ERF (Homo sapiens, UniProt P50548 1-548).
T6 sequence: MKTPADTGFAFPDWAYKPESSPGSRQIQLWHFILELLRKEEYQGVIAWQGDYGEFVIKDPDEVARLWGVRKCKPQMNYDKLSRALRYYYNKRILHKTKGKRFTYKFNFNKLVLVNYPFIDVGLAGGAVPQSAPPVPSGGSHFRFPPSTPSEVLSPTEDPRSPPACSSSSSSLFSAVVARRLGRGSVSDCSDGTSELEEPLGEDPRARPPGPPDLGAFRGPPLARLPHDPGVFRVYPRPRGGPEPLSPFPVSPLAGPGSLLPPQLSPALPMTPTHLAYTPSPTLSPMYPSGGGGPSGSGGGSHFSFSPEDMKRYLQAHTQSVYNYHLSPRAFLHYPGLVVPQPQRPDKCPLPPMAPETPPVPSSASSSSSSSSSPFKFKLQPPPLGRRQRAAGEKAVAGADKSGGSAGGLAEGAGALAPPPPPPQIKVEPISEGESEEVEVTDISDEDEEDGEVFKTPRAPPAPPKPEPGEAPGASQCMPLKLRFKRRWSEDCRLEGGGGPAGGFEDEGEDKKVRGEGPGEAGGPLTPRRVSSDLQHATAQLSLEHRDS
Particulars: protein: recombinant; tags: N-terminal GST; dsDNA, one strand shown. The essentials: as §1

For the next test, the target named is T7, ETV3L (Homo sapiens, UniProt Q6ZN32 1-361).
T7 sequence: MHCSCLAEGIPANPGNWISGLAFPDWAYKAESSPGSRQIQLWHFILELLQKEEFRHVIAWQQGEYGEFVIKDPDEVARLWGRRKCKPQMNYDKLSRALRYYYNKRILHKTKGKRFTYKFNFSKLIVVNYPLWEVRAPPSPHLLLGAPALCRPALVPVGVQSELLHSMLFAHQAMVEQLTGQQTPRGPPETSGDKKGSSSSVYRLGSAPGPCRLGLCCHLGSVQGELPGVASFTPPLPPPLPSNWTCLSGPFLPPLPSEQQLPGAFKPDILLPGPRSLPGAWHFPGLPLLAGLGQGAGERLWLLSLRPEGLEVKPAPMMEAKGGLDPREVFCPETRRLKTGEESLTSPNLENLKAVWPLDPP
The following applies: protein: recombinant; tags: N-terminal GST; dsDNA, one strand shown. The method in brief:
as §1

In another test the target is T8, ETS2 (Homo sapiens, UniProt P15036 1-469).
T8 sequence: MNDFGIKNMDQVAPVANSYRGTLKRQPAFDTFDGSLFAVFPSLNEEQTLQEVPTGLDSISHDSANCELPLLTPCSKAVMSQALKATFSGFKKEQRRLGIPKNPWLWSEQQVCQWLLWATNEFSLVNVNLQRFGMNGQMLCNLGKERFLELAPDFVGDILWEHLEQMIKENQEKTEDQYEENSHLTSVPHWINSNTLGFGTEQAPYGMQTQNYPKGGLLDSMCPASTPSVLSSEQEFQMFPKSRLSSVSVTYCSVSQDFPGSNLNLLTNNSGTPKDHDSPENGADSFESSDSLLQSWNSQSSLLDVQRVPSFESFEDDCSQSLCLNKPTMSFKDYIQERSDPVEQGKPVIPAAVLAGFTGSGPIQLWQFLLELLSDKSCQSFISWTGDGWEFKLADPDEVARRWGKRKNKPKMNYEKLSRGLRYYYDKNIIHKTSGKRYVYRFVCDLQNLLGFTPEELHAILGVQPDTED
Particulars: protein: recombinant; tags: N-terminal GST; dsDNA, one strand shown. The essentials: as §1

In another test the target is T9, SPDEF (Homo sapiens, UniProt O95238 1-335).
T9 sequence: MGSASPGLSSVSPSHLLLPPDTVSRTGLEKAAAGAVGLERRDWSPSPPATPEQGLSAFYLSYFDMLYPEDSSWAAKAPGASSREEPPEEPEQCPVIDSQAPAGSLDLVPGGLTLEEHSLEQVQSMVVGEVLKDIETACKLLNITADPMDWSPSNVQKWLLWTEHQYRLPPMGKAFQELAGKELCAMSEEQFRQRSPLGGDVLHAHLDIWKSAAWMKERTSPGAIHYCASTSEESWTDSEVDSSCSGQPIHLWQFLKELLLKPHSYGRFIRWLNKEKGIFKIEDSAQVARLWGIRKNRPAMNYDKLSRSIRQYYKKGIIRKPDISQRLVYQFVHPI
The following applies: protein: recombinant; tags: N-terminal GST; dsDNA, one strand shown. The method in brief: as §1

A further test concerns the target T10, ETV7 (Homo sapiens, UniProt Q9Y603 1-341).
T10 sequence: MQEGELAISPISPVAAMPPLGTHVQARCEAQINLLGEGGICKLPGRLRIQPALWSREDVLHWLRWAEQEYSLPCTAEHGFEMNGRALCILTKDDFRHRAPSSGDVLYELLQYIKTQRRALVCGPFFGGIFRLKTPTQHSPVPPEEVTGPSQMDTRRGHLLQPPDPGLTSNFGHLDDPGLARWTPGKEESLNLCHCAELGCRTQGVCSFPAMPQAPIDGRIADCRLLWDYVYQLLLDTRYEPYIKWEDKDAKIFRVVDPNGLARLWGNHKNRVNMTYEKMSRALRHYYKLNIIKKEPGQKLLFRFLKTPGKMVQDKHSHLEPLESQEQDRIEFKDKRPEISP
The following applies: protein: recombinant; tags: N-terminal GST; dsDNA, one strand shown. The method in brief: as §1

Another test has as its target T11, ELF5 (Homo sapiens, UniProt Q9UKW6-2 1-255).
T11 sequence: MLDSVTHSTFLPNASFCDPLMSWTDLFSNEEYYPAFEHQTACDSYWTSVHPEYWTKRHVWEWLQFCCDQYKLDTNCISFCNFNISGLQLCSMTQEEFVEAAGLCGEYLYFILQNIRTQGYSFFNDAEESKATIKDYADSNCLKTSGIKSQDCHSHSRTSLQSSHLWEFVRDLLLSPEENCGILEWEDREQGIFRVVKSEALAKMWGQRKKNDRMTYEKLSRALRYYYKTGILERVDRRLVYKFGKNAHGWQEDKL
Particulars: protein: recombinant; tags: N-terminal GST; dsDNA, one strand shown. The method in brief:
as §1

Another test concerns the target T12, ETV3 (Homo sapiens, UniProt P41162-2 1-143).
T12 sequence: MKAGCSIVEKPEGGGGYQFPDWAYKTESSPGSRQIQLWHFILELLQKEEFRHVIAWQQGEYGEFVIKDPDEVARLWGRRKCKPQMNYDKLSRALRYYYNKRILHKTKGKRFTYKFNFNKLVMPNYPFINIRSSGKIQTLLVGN
Particulars: protein: recombinant; tags: N-terminal GST; dsDNA, one strand shown. The essentials:
as §1

The next test concerns the target ETV6 (Homo sapiens, UniProt P41212 1-452). The following applies: protein: recombinant; tags: N-terminal GST; dsDNA, one strand shown. The method in brief: as §1

Chain of ETV6 (P41212 whole entry): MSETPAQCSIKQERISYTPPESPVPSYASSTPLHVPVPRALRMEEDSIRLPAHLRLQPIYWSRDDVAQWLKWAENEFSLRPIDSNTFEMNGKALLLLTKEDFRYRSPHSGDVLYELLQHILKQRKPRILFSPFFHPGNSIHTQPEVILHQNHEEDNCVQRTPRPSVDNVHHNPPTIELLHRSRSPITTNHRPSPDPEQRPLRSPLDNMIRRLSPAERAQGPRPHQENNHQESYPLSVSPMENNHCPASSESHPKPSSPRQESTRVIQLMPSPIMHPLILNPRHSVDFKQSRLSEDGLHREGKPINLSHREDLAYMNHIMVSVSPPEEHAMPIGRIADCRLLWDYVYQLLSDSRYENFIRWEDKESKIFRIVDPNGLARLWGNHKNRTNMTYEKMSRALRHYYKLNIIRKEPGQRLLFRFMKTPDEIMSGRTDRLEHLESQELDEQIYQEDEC
Chain of HSF1 (Q00613 whole entry): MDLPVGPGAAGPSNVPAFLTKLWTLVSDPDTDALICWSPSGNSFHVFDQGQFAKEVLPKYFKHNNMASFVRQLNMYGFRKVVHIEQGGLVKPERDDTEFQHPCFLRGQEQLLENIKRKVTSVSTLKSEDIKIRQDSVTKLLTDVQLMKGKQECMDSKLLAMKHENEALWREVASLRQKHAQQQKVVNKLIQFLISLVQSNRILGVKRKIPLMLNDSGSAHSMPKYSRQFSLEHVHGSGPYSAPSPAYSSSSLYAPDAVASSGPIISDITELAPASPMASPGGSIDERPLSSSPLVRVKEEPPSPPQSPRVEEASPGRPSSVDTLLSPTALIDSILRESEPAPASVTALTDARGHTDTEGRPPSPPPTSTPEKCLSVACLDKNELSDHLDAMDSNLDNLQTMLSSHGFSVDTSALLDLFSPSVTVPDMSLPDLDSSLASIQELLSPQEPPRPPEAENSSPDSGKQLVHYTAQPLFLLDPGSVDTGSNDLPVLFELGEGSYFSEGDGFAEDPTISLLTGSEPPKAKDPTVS
Chain of ELF4 (Q99607 whole entry): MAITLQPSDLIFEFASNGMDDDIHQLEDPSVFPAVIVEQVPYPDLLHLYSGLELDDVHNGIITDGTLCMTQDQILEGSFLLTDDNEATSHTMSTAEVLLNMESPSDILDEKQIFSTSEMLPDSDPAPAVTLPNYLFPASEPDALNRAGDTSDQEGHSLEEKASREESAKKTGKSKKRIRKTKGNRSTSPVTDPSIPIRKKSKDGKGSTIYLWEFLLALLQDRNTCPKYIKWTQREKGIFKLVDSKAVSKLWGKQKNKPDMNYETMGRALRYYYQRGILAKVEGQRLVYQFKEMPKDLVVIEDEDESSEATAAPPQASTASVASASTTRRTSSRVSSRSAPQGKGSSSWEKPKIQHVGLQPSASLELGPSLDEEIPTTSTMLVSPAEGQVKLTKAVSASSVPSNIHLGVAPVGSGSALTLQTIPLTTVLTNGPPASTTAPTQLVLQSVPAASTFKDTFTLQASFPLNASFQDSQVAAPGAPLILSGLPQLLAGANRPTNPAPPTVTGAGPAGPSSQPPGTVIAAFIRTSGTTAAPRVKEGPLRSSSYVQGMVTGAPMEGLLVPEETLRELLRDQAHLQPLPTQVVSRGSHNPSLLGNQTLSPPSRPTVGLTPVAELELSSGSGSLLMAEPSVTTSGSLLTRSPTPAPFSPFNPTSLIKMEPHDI
Chain of CRX (O43186 whole entry): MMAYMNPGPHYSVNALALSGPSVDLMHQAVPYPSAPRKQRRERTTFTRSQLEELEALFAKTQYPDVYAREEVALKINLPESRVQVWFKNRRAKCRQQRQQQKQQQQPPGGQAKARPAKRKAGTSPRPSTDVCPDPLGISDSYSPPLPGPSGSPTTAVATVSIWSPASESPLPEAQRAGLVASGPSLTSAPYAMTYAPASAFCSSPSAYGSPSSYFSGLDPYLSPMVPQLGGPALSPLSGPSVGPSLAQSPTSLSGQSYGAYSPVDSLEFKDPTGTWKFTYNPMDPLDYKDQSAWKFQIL
Chain of ETV5 (P41161 whole entry): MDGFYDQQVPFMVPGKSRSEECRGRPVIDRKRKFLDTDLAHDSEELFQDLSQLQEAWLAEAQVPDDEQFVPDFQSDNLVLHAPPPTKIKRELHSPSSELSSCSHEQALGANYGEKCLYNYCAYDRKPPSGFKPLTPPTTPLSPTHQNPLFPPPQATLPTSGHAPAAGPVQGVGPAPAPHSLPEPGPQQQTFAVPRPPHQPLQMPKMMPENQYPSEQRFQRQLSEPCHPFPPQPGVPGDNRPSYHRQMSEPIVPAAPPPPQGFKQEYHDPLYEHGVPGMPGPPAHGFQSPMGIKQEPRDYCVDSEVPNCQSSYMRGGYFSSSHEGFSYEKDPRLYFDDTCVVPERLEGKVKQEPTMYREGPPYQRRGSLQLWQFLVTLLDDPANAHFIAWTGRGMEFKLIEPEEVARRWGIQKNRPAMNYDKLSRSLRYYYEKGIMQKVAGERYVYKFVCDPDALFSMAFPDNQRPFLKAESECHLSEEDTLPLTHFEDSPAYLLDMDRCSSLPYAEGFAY
Chain of ETV1 (P50549 whole entry): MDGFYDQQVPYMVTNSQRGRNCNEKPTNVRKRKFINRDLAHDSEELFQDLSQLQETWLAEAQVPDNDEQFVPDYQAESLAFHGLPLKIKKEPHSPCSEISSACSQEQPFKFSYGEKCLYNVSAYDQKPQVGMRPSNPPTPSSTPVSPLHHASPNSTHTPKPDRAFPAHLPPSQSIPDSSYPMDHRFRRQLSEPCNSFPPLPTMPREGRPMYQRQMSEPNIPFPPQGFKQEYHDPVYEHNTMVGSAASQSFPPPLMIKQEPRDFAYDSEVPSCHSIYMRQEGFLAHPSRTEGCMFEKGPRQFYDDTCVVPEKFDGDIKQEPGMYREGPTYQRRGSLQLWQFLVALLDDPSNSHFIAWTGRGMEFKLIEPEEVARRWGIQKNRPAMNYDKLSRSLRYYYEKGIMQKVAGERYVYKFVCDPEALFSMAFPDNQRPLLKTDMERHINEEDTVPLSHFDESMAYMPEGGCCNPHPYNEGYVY

For the sequence ACGATT, the binding signal in the test with FEV is 1.28 fold enrichment (6-mer frequency, TF over GST control); with ETV5 it was 1.36 fold enrichment (6-mer frequency, TF over GST control); with HSF1, 1.69 fold enrichment (6-mer frequency, TF over GST control); in the test with SPIC it was 1.39 fold enrichment (6-mer frequency, TF over GST control); in the test with ELF4 it was 1.39 fold enrichment (6-mer frequency, TF over GST control); with ELK4, 1.43 fold enrichment (6-mer frequency, TF over GST control). Besides, the binding signal is 1.24 fold enrichment (6-mer frequency, TF over GST control) in the test with ETV2; 1.31 fold enrichment (6-mer frequency, TF over GST control) with ELF3; 1.99 fold enrichment (6-mer frequency, TF over GST control) in the test with CRX; 1.31 fold enrichment (6-mer frequency, TF over GST control) with ETV1; 1.4 fold enrichment (6-mer frequency, TF over GST control) with ERF; 1.28 fold enrichment (6-mer frequency, TF over GST control) with ETV3L. Moreover, the binding signal was 1.26 fold enrichment (6-mer frequency, TF over GST control) with ETS2; 1.27 fold enrichment (6-mer frequency, TF over GST control) in the test with SPDEF; 1.28 fold enrichment (6-mer frequency, TF over GST control) in the test with ETV7; 1.24 fold enrichment (6-mer frequency, TF over GST control) with ELF5; 1.32 fold enrichment (6-mer frequency, TF over GST control) with ETV3; 1.31 fold enrichment (6-mer frequency, TF over GST control) with ETV6.
